Structures are written as SMILES. Screen size: about 320,000 compounds; about 2,100 (0.66%) were called active. Not shown: some 53% with an inconclusive outcome. Calls come from the whole dose curve; as a rule, active = well fitted inhibition curve with a large enough effect in the signal ratio, with a control signal flat (not every such curve was filed as active); inconclusive = small, poorly fitted or top-dose-only effect, or effect the other way, or a change in a side signal; inactive = flat fitted curve, though single readings scatter; the % refers to the signal ratio. The list comes from a sample in which actives are over-represented; it also holds similar structures and randomly drawn compounds.
Potency is the fitted concentration of half-maximal effect.

The experiment is described as follows: qHTS Assay for Lipid Storage Modulators in Drosophila S3 Cells.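 For cell number change: cells counted by Cell Tracker Red CMTPX staining in the red channel.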 For lipid storage change, negative = inhibition: % is set by controls: 0 for no effect and ±100 for the full control effect. As to conditions: BODIPY lipid droplet fluorescence, 18-24 h, cells fed with added oleic acid; cell number change: measured here: cell count max response; series mostly up to 46.1 µM. The procedure, abridged:
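Laser-scanning cytometry quantifies lipid droplet accumulation (500–530 nm total intensity; droplet/cell object ratio) in oleic acid-fed (400 uM added) Drosophila S3 cells treated with a concentration series. 20 uM Triacsin C defined 100% inhibition.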
A general note: qHTS replaces the single test concentration by a dilution series.
As for `Cc1cccc(NC(=O)N2CCCC(CNC(=O)c3ccccc3Cl)C2)c1C` (centres undefined), the Potency is 20.6 µM (active) and the cell number change was found to be -15%.
Taken in the same sequence, the figures for `COC(=O)CCc1sc(Nc2ccccc2)nc1-c1ccc(OC)cc1` were “inactive” and -8.54%.
For `COc1ccccc1NC(=O)N1CCCC1C(=O)NCc1ccccc1` (centres undefined), in that order: “inactive” and -7.89%.
`Cc1c(CC(=O)O)c(=O)oc2cc3c(cc12)CCC(C)(C)O3`: the Potency result was “inactive” and the cell number change came to 4.46%.
Regarding `O=C1N(CC(=O)N2CCc3ccccc32)CCN1Cc1ccc(Cl)cc1`, the Potency result was “inactive”.
In the case of `Cc1ccsc1C(=O)OCC(=O)NCCNC(=O)COC(=O)c1sccc1C`, the cell number change was 12.8% and the lipid storage change, negative = inhibition was -4.96% [at 0.0737 µM] (inactive).
In the case of `CCC(C)c1ccc(S(=O)(=O)Nc2cccnc2)cc1` (centres undefined), the Potency entry is “inactive” and the cell number change came to -23.6%.
Taken in the same sequence, the figures for `O=C(CN1C(=O)NC2(CCCCCC2)C1=O)NCc1cccs1` were “inactive” and -8.23%.
Take `CCOC(=O)C(=CNc1ccc(C(F)(F)F)cc1)C(=O)OCC`: the Potency result is “inactive” and the cell number change was found to be 11.9%.
For `CC(C)NC(=O)c1cc2c(C(F)(F)F)nn(C)c2s1`, in that order: “inactive” and -21.4%.
Taken in the same sequence, the figures for `Cc1ccc(N(C(=O)CCCC(=O)Nc2ccccn2)C(C(=O)NC2CCCC2)c2ccc(O)cc2)cc1C` (centres undefined) were “inactive” and -6.35%.
Taken in the same sequence, the figures for `COc1ccc(NC(=O)c2oc3ccccc3c2C)cn1` were “inactive” and 13.5%.
For the compound `CCNC(=O)CSc1nc(-c2ccc(F)cc2)cs1`, the Potency result was “inactive” and the cell number change was 6.04%.
For `Cc1ccc(-n2nnnc2SCCNS(=O)(=O)c2ccccc2)cc1C`, in that order: “inactive” and -14.2%.
Taken in the same sequence, the figures for `Cc1cn(C2CCC(CO)O2)c(=O)[nH]c1=O` (centres undefined) were “inactive” and 27%.
Taken in the same sequence, the figures for `C/C(=N\NC(=O)c1ccccc1OCc1ccc(F)cc1)c1ccccn1` were “inactive” and -7.7%.
`COc1ccc(O)c(-c2cc(-c3ccccc3Cl)[nH]n2)c1`: the Potency was 3.66 µM (active) and the cell number change was -20.4%.
For `COc1ccc(NC(=O)/C(C#N)=C/c2cccnc2)c(OC)c1`, in that order: “inactive” and -14.9%.
On to `CCS(=O)(=O)N1Cc2ccccc2CC1C(=O)Nc1ccc(C)cc1` (centres undefined), for which the Potency entry was “inactive”.
With `Fc1ccc(-c2csc(-c3ccncc3)n2)cc1`, the Potency result is “inactive” and the cell number change is 8.89%.
`Cc1c(C(=O)N(Cc2ccc(F)cc2)C2CCS(=O)(=O)C2)oc2ccccc12` (centres undefined): the Potency entry was “inactive” and the cell number change worked out at 3.58%.
Taken in the same sequence, the figures for `CCN(CC(=O)Nc1ccccc1C(F)(F)F)C(=O)c1ccc(=O)n(Cc2ccccc2)n1` were “inactive” and 22.5%.
For the compound `COc1cc2c(cc1OC)C(c1ccccc1)N(C(=O)c1cccc(S(C)(=O)=O)c1)CC2` (centres undefined), the Potency result is “inactive” and the cell number change was determined as 14.6%.
With `CC(C)NC(=O)C(c1ccc(F)cc1)N(C(=O)CCC(=O)Nc1ccccn1)c1cccc(F)c1` (centres undefined), the Potency entry is “inactive” and the cell number change was determined as 7.14%.
For the compound `CCCC1(C(=O)OCC)NC(c2ccc(O)cc2)C2C(=O)N(c3ccc4c(c3)OCCO4)C(=O)C21` (centres undefined), the Potency was 18.4 µM (active).
For the compound `Cc1ccc(CNC(=O)CN2C(=O)c3ccccc3S2(=O)=O)cc1`, the Potency result is “inactive” and the cell number change was 20.7%.
For `O=C(Nc1cccc(NC(=O)c2ccc(Br)o2)c1)c1ccccc1`, in that order: “inactive” and -12.9%.
As for `CC(=O)Nc1ccc(S(=O)(=O)NC2CC2)cc1`, the Potency entry was “inactive” and the cell number change amounted to -7.3%.
Taken in the same sequence, the figures for `CC(C)OCCCNC(=O)CCC(=O)NNc1nc2ccccc2c2nc(-c3ccccc3)nn12` were 11.6 µM (active) and -5.84%.
With `O=C(COc1ccccc1Cl)Nc1ccc(S(=O)(=O)N2CCOCC2)cc1`, the Potency entry was “inactive” and the cell number change is -11.3%.
Turning to `O=C(CN1C(=O)S/C(=C\c2ccccc2F)C1=O)NC1CCS(=O)(=O)C1` (centres undefined), the Potency entry was “inactive” and the cell number change was -4.18%.
Turning to `Cc1cccc(CNC(=O)c2cc(S(=O)(=O)N3CCOCC3)cn2C)c1`, the Potency result was “inactive” and the cell number change amounted to 14.6%.
Taken in the same sequence, the figures for `CCOc1ccc(CCNC(=O)c2cccc(-n3cnnn3)c2)cc1OCC` were 0.0731 µM (active) and -24.8%.
Taken in the same sequence, the figures for `CCOC(=O)c1nn(-c2ccc(Cl)cc2Cl)c(=N)c(C#N)c1C` were 18.4 µM (active) and 4.21%.
For `COc1ccc(S(=O)(=O)N2CCN(c3nc4ccccc4nc3-n3nc(C)cc3C)CC2)cc1`, in that order: “inactive” and -0.676%.
In the case of `Cn1ccnc1SCC(=O)c1ccc(Cl)cc1`, the Potency entry was “inactive” and the cell number change was 1.94%.
Regarding `CCn1nc(C)c(CN2CCCC(CO)(Cc3ccccc3)C2)c1C` (centres undefined), the Potency result was “inactive” and the cell number change came to 6.82%.
For `Cc1cc(C)cc(NC(=O)Cc2ccc(-n3cccc3)cc2)c1`, in that order: “inactive” and -7.37%.
Taken in the same sequence, the figures for `CCCCN1C(=O)/C(=C2\SC(N3CCOCC3)=NC2=O)c2ccccc21` were 8.2 µM (active) and -1.69%.
Taken in the same sequence, the figures for `COc1cccc(CNC(=O)c2ccc(NC(=O)CC3SC(N4CCCCC4)=NC3=O)cc2)c1` (centres undefined) were “inactive” and 11.7%.
For the compound `COc1ccc(N2CCN(c3nc4ccccn4c(=O)c3C=O)CC2)cc1`, the Potency is 4.61 µM (active) and the cell number change amounted to 25.2%.
Regarding `Cc1csc(NC(=O)CSC2=NS(=O)(=O)c3cc(F)ccc3N2)n1`, the lipid storage change, negative = inhibition was 27.8% [at 0.0737 µM] (inactive).
For the compound `Cc1ccc(C2=NCCn3c2c2ccc([N+](=O)[O-])cc2[n+]3[O-])cc1`, the Potency is 0.58 µM (active) and the cell number change is -25.9%.
Taken in the same sequence, the figures for `CCOC(=O)N1CCN(CC(O)COc2ccccc2C(C)C)CC1` (centres undefined) were “inactive” and -2.25%.

Source of the values: PubChem BioAssay AID2685 (National Center for Advancing Translational Sciences (NCATS), 2010).
